# Values joined by “and” are separate entries in the source; they are usually repeats but may differ in a detail not shown here. Equal values may be shown once. Results filed as inconclusive are left out. Where a call stands in place of a potency, no number is given. Active and inactive are the calls of the source. Unless noted, calls follow the shape of the dose curve; as a rule, active = well fitted curve in the direction sought with a large enough effect; inconclusive = small, poorly fitted or top-dose-only effect, or another doubt; inactive = no such curve, though single readings can be large; an effect the other way counts as inactive or inconclusive. Peptide text beside a SMILES is read from it.
# Key:
# [1] = molecular target: ATPase family AAA domain-containing protein 5 (Homo sapiens) (UniProt Q96QE3); assay: Validation screen for small molecules that inhibit ELG1-dependent DNA repair in human embryonic kidney (HEK293T) cells expressing luciferase-tagged ELG1 (AID 493107); conditions: HEK293T ELG1-luciferase level, luminescence, 5-fluorouridine co-treatment, 16 h; series mostly up to 46.1 µM;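 also: cells co-treated with the DNA-damaging agent 5-fluorouridine alongside compound; inhibitors lower the ELG1-luciferase luminescence signal; nearly all actives have a fitted effect of over 70% in size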
# Summary of the method: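 HEK293T cells expressing luciferase-tagged ELG1 were co-treated with 5-fluorouridine and compound or DMSO for 16 hr at 37 °C, 5% CO2. Luciferase activity was then read with ONE-Glo after 30 min at room temperature; suppressed signal indicates blocked ELG1 function.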
# [2] = Nrf2 qHTS screen for inhibitors: Validation (AID 493153; active = well fitted inhibition curve with a large enough effect in the main read-out, with a control signal flat, not every such curve was filed as active); conditions: A549 ARE-Fluc reporter, 18-24 h; viability change: measured here: cytotoxicity max response; luciferase luminescence, at 46.1 µM (top of the series)
# Summary of the method: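 A549 cells carrying an ARE-driven firefly luciferase reporter, in 5% FBS OPTI-MEM, were treated with compounds in concentration-response for 18-24 h at 37°C. Viability was read by CellTiter-Fluor fluorescence, then Nrf2 activity by luciferase luminescence.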
# [3] = qHTS for Inhibitors of Cell Surface uPA Generation: Validation Assay (AID 493164); conditions: mouse cells, plasminogen activation; series mostly up to 38.3 µM;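 also: RAW 264.7 macrophage cells exposed to compound for 18 h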
# Summary of the method: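 RAW 264.7, 4000 cells/well, o/n plating; cpd 7-pt 1:5 dilution 2.45 nM–38.3 uM final; 18 h, 37 C/5% CO2; ATP-Lite, 5 s luminescence exposure.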
# [4] = molecular target: Galactokinase (Homo sapiens) (UniProt P51570); assay: qHTS Validation Assay for Inhibitors of Human Galactokinase (GALK) (AID 493189); conditions: purified human GALK enzyme activity, qHTS 7-point titration; series mostly up to 57.5 µM
# Chain of Galactokinase (Homo sapiens) (P51570 whole entry, looked up): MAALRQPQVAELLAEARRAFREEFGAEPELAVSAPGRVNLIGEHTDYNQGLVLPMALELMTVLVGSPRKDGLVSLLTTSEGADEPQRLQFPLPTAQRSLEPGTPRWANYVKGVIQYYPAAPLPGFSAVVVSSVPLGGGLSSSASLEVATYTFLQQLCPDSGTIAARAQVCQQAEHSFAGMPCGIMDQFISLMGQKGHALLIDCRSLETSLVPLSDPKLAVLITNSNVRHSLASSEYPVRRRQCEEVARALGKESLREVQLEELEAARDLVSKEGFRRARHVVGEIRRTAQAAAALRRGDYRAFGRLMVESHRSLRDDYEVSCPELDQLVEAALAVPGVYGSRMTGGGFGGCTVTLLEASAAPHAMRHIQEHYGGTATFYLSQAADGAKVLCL
# Summary of the method: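 Enzyme activity is inferred from ATP consumption: human GALK phosphorylates galactose (100 uM) using 35 uM ATP for 1 h at room temperature, and luciferase-based Kinase-Glo Plus reports unconsumed ATP.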
# [5] = Validation screen for small molecules that induce DNA re-replication in SW480 colon adenocarcinoma cells (AID 504364); conditions: DNA re-replication phenotype (high-content imaging); series mostly up to 46.1 µM
# Summary of the method: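 SW480 cells seeded at 250 per well were exposed to compound or DMSO for 48 hr at 37 C, 5% CO2, then stained with Hoechst for 40 min. DNA content per nucleus was imaged (405 nm ex, 500-530 nm em).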
# [6] = molecular target: Peptidyl-prolyl cis-trans isomerase NIMA-interacting 1 (Homo sapiens) (UniProt Q13526); assay: qHTS Validation Assay to Find Inhibitors of Pin1 (AID 504536; active = well fitted inhibition curve with a large enough effect in the polarisation, with a control signal flat, not every such curve was filed as active; the % refers to the polarisation); conditions: Pin1 fluorescence polarization peptide binding assay; series mostly up to 57.5 µM
# Chain of Peptidyl-prolyl cis-trans isomerase NIMA-interacting 1 (Homo sapiens) (Q13526 whole entry, looked up): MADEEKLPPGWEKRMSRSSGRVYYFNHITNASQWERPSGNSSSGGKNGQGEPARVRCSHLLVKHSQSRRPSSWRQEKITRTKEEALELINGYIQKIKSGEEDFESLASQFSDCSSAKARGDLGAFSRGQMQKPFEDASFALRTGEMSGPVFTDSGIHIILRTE
# Summary of the method: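 Fluorescence polarization competition: compounds (titration) displace HiFluor-488-labeled Pin1-1b peptide from Pin1 (0.3 uM final) in pH 7.5 HEPES buffer with DTT, 10 min at room temperature; %Activity normalized to no-enzyme wells, curves fitted.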
# [7] = molecular target: Phosphoglycerate kinase, glycosomal (Trypanosoma brucei brucei) (UniProt P07378); assay: qHTS Validation Assay to Find Inhibitors of Phosphoglycerate Kinase (AID 504547); conditions: enzymatic PGK inhibition, coupled luminescence read-out; series mostly up to 57.5 µM
# Chain of Phosphoglycerate kinase, glycosomal (Trypanosoma brucei brucei) (P07378 whole entry, looked up): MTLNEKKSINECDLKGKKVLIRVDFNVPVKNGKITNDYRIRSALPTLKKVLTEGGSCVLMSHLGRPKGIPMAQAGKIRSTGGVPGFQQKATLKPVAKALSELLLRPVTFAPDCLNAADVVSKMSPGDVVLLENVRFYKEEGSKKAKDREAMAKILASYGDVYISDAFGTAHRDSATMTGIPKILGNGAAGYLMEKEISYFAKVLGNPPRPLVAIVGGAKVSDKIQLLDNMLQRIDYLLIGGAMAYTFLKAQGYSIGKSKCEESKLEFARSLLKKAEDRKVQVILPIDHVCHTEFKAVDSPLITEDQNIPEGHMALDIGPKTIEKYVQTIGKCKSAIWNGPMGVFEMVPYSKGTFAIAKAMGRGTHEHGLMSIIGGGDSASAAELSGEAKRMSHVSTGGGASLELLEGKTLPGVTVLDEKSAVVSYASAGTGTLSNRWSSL
# Summary of the method: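 Inhibition of the enzyme is judged by a Kinase-Glo Plus luminescent signal following a one-hour incubation at room temperature. Because 1,3-BPG is unstable, it is made in situ by GAPDH at 100nM final; no-PGK wells define the baseline.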
# [8] = molecular target: phosphoglycerate mutase (Leishmania major) (UniProt Q4Q090); assay: qHTS Validation Assay to Find Inhibitors of Phosphoglycerate Mutase (AID 504548); conditions: biochemical enzyme activity; series mostly up to 57.5 µM
# Summary of the method: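 Lm PGAM at 1.25 nM final with substrate in 100 mM TEA pH 7.6, 5 mM MgCl2, 0.01% Tween-20; 45 min at room temperature. Kinase-GloPlus added, 10 min, end-point luminescence read.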
# [9] = molecular target: Ubiquitin carboxyl-terminal hydrolase 1 (Homo sapiens) (UniProt O94782); assay: Inhibitors of USP1/UAF1: Pilot qHTS (AID 504865); conditions: purified USP1/UAF1, Ub-rhodamine cleavage fluorescence; series mostly up to 114 µM;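 also: rhodamine fluorescence freed from ubiquitin-rhodamine substrate followed over time; top concentration of the series differs between compounds; nearly all actives have a fitted effect of over 35% in size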
# Chain of Ubiquitin carboxyl-terminal hydrolase 1 (Homo sapiens) (O94782 whole entry, looked up): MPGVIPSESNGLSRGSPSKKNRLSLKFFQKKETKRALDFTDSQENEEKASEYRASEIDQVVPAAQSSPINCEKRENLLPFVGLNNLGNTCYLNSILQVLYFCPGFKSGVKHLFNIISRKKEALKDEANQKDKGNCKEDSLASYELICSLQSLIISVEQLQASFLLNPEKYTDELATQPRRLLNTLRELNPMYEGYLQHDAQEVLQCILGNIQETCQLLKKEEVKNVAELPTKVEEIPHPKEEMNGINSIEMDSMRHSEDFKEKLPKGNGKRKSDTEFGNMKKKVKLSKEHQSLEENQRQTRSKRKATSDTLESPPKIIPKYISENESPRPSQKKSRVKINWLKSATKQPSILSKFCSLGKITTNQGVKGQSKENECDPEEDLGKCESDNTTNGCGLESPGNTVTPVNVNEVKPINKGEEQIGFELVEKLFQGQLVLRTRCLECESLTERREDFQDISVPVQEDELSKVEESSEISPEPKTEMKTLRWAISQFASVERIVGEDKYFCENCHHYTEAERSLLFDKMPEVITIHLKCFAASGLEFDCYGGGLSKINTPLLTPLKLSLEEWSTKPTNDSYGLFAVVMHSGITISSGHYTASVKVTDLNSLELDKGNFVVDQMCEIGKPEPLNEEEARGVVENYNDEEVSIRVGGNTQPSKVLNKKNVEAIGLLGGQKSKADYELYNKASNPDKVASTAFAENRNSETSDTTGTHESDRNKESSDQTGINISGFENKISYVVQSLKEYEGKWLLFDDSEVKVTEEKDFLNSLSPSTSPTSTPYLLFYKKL
# Summary of the method: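 Enzyme-free wells gave the negative control, while test wells held 1nM USP1/UAF1 preincubated with compound for 15 min at room temperature. Ub-Rho at 150nM final started the reaction, and fluorescence at 480/540 nm was recorded kinetically.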
# [10] = molecular target: DNA dC->dU-editing enzyme APOBEC-3G (Homo sapiens) (UniProt Q9HC16); assay: qHTS for inhibitors of Vif-A3G interactions: Validation (AID 588379); conditions: Vif-A3G protein interaction assay; series mostly up to 46.1 µM
# Chain of DNA dC->dU-editing enzyme APOBEC-3G (Homo sapiens) (Q9HC16 whole entry, looked up): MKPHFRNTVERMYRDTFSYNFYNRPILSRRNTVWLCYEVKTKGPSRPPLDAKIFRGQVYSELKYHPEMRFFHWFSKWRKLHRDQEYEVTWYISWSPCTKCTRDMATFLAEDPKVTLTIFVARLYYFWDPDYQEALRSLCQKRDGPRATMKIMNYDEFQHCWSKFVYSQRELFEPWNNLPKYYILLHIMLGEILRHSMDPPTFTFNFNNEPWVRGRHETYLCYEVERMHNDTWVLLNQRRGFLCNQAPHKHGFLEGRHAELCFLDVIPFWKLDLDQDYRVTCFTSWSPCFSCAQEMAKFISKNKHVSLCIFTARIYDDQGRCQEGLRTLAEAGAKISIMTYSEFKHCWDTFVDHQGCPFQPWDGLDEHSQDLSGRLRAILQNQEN
# Summary of the method: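 HeLa cells stably expressing Vif and A3G-eYFP, 700 cells/well, incubated overnight at 37 deg C, then exposed to compound overnight at 37 deg C. Inhibition of Vif-mediated degradation read as increased yellow fluorescence (Ex 488/Em 500-530) by laser-scanning cytometry.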
# [11] = molecular target: Estrogen receptor (Homo sapiens) (UniProt P03372); assay: qHTS assay for small molecule antagonists of estrogen receptor alpha signaling (AID 588513; active = well fitted curve in the direction sought with a large enough effect in the signal ratio, with a control signal flat, not every such curve was filed as active; the % refers to the signal ratio); conditions: ER-alpha-UAS-bla HEK293, beta-lactamase ratio, antagonist mode; series mostly up to 76.9 µM
# Chain of Estrogen receptor (Homo sapiens) (P03372 whole entry, looked up): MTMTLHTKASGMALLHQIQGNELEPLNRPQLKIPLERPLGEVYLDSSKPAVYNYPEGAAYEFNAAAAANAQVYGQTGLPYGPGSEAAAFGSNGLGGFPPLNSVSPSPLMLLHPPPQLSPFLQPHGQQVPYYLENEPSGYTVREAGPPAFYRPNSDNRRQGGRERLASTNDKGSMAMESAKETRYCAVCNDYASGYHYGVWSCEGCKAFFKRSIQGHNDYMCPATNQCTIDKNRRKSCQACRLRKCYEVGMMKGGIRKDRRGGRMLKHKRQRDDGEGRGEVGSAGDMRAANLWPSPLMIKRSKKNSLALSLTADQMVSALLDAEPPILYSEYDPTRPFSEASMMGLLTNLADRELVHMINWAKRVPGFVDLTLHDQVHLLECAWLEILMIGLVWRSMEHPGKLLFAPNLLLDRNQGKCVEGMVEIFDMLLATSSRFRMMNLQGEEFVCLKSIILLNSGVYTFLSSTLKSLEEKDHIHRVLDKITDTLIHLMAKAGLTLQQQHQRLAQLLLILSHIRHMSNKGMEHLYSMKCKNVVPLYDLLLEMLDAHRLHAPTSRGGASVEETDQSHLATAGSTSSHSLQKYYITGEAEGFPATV
# Summary of the method: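 Antagonist-mode qHTS in ER-alpha-UAS-bla HEK 293 cells: compound titration, 0.5nM estradiol for 18 h, CCF4 fluorescence, Hill-derived IC50.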
# [12] = molecular target: Glucocorticoid receptor (Homo sapiens) (UniProt P04150); assay: qHTS assay for small molecule antagonists of glucocorticoid receptor signaling (AID 588533; active = well fitted inhibition curve with a large enough effect in the signal ratio, with a control signal flat, not every such curve was filed as active; the % refers to the signal ratio;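 also: cells stimulated with 2 nM dexamethasone as agonist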); conditions: HeLa MMTV-bla, GRE beta-lactamase ratio, antagonist mode, 18 h; series mostly up to 76.8 µM
# Chain of Glucocorticoid receptor (Homo sapiens) (P04150 whole entry, looked up): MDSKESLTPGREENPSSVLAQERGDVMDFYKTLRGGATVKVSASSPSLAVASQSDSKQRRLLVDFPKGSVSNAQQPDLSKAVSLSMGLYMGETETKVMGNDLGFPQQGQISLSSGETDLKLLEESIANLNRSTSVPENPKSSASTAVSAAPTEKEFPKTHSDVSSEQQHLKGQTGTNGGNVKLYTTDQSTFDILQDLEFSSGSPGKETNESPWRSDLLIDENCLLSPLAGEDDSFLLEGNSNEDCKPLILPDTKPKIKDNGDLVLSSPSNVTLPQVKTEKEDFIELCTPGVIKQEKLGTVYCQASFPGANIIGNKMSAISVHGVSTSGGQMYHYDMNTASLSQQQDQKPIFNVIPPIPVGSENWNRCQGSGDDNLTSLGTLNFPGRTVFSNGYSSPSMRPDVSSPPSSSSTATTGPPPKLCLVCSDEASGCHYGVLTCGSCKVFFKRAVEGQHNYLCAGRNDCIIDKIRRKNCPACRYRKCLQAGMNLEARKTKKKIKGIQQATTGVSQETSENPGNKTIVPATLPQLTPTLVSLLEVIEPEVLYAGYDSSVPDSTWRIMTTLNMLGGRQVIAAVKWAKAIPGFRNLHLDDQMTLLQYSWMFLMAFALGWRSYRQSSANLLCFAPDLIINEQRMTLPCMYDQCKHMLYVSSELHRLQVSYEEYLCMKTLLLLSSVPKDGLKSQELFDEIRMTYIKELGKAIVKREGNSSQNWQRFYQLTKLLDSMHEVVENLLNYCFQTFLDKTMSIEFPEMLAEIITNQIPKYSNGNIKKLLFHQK
# Summary of the method: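 Antagonist-mode qHTS: compound titrations added to GRE-bla HeLa cells, then dexamethasone 2 nM final; 18 h, 37 C. CCF4 FRET fluorescence normalized to dexamethasone and DMSO; IC50 from Hill fit.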
# [13] = molecular target: Peroxisome proliferator-activated receptor gamma (Homo sapiens) (UniProt P37231); assay: qHTS assay for small molecule agonists of peroxisome proliferator-activated receptor gamma signaling (AID 588536; active = well fitted curve in the direction sought with a large enough effect in the signal ratio, with a control signal flat, not every such curve was filed as active; the % refers to the signal ratio); conditions: HEK293 PPARg-UAS-bla, beta-lactamase ratio, 16 h, percent of rosiglitazone response, DMSO as zero; series mostly up to 76.7 µM
# Chain of Peroxisome proliferator-activated receptor gamma (Homo sapiens) (P37231 whole entry, looked up): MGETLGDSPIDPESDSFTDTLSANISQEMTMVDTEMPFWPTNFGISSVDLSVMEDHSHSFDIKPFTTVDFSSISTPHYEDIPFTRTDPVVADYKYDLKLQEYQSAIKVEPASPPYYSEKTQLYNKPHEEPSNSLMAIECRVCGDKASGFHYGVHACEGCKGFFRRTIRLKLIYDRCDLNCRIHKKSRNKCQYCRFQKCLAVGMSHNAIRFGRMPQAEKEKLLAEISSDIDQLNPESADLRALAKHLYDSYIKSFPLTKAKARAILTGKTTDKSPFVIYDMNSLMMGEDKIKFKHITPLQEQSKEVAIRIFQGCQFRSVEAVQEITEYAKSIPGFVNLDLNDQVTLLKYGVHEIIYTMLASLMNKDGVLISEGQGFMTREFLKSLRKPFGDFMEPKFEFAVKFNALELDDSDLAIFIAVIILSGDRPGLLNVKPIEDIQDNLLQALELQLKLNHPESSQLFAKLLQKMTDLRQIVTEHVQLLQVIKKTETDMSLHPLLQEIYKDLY
# Summary of the method: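 GeneBLAzer PPAR-gamma-UAS-bla HEK293 cells in 1% charcoal/dextran-treated FBS medium were treated 16 h at 37 C with compounds. Beta-lactamase activity was read by CCF4 ratio (460/530 nm). Response was normalized to 2 uM rosiglitazone (100%) and DMSO, then Hill-fitted for EC50 and efficacy.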
# [14] = molecular target: Bile acid receptor (Homo sapiens) (UniProt Q96RI1); assay: qHTS assay for small molecule antagonists of farnesoid X receptor signaling (AID 588526; calls by dose curve); conditions: HEK293T FXR-UAS-bla, beta-lactamase ratio, antagonist mode; series mostly up to 76.7 µM
# Chain of Bile acid receptor (Homo sapiens) (Q96RI1 whole entry, looked up): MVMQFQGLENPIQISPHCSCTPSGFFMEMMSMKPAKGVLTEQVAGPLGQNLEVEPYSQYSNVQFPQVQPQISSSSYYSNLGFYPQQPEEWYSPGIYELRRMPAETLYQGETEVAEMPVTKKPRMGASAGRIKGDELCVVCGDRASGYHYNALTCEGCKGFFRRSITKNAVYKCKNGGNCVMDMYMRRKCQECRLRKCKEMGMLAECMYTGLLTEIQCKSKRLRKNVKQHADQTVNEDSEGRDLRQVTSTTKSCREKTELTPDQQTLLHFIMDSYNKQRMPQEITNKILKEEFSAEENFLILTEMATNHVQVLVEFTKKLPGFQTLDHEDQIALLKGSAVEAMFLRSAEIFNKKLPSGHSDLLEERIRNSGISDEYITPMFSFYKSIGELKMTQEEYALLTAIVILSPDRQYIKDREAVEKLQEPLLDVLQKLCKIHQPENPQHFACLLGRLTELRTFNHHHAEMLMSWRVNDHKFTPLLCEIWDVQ
# Summary of the method: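 Beta-lactamase reporter antagonist mode: HEK293T FXR-UAS-bla cells, titrated compound, CDCA stimulation, 16 h 37 C, CCF4 dye 2 h RT. Data normalized to CDCA 50 uM and DMSO; Hill-fit IC50.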
# [15] = molecular target: Glucocorticoid receptor (Homo sapiens) (UniProt P04150); assay: qHTS assay for small molecule agonists of glucocorticoid receptor signaling (AID 588532; active = well fitted curve in the direction sought with a large enough effect in the signal ratio, with a control signal flat; the % refers to the signal ratio); conditions: HeLa MMTV-bla, beta-lactamase ratio, agonist, 18 h; stronger effect = higher value; percent of dexamethasone control, DMSO zero
# Summary of the method: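 Agonist-mode qHTS: GRE-driven beta-lactamase in HeLa cells exposed 18 h to titrated compounds (up to 92 uM), then CCF4 ratio read after 2 h at RT; Hill-fitted EC50, efficacy relative to 0.1 uM dexamethasone.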
# [16] = qHTS assay for small molecule antagonists of peroxisome proliferator-activated receptor delta signaling (AID 588535; active = well fitted inhibition curve with a large enough effect in the signal ratio, with a control signal flat, not every such curve was filed as active; the % refers to the signal ratio;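 as to max response: cells co-treated with a PPAR-delta agonist as stimulator during compound exposure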); conditions: HEK293T PPARd-UAS-bla, beta-lactamase FRET ratio, 18 h; 460 nm channel
# Summary of the method: (§1)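 Cell-based beta-lactamase assay in antagonist mode: 4000 HEK293T PPAR-delta-UAS-bla cells per well, 5 hr preincubation then 18 hr compound incubation at 37 C. IC50 obtained by Hill equation fitting.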
# [17] = molecular target: Peroxisome proliferator-activated receptor delta (Homo sapiens) (UniProt Q03181); assay: as above; conditions: HEK293T PPARd-UAS-bla, beta-lactamase FRET ratio, 18 h; series mostly up to 76.7 µM
# Chain of Peroxisome proliferator-activated receptor delta (Homo sapiens) (Q03181 whole entry, looked up): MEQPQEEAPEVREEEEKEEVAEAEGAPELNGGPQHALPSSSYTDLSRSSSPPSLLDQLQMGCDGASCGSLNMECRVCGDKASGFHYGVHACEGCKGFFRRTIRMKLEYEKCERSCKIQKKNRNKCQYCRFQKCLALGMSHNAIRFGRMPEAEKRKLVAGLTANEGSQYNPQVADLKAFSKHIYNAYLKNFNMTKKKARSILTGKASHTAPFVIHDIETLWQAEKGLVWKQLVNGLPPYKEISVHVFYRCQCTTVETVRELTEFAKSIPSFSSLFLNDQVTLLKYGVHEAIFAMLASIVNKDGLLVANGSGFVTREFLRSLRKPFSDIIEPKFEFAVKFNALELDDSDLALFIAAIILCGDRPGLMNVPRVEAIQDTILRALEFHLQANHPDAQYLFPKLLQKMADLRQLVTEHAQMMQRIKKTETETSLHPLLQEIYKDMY
# Summary of the method: as §1
# [18] = molecular target: Peroxisome proliferator-activated receptor gamma (Homo sapiens) (UniProt P37231); assay: qHTS assay for small molecule antagonists of peroxisome proliferator-activated receptor gamma signaling (AID 588537; active = well fitted inhibition curve with a large enough effect in the signal ratio, with a control signal flat, not every such curve was filed as active; the % refers to the signal ratio;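 also: reporter cells co-stimulated with 50 nM rosiglitazone agonist during compound treatment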); conditions: HEK293 PPARg-UAS-bla, beta-lactamase ratio, antagonist mode; series mostly up to 76.8 µM
# Summary of the method: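 Inhibitors of agonist-stimulated UAS-bla reporter activity were sought in HEK293 cells; rosiglitazone (50 nM) defined full signal and DMSO baseline. Curves fitted to Hill model gave IC50 and efficacy.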
compound,measurement,setting,value
CN1Cc2c(N)cccc2C(c2ccccc2)C1 (stereo not given),outcome,[1],inactive
same,outcome,[2],inactive
same,viability change,[2],7.68%
same,outcome,[3],inactive
same,outcome,[4],inactive
same,outcome,[5],inactive
same,outcome,[6],inactive
same,outcome,[7],inactive
same,outcome,[8],inactive
CC[N+](C)(C)Cc1ccccc1Br,outcome,[4],inactive
same,outcome,[5],inactive
CCCC(=O)Nc1ncnc2c1ncn2[C@@H]1O[C@@H]2COP(=O)(O)O[C@H]2[C@H]1OC(=O)CCC,Potency,[9],inactive
same,outcome,[10],inactive
COC(=O)C1=C(C)NC(C)=C(C(=O)OCCCN2CCC(c3ccccc3)(c3ccccc3)CC2)[C@H]1c1cccc([N+](=O)[O-])c1,outcome,[10],inactive
CCCCCCCC(=O)O,Potency,[9],inactive
same,outcome,[11],inactive
same,outcome,[12],inactive
same,outcome,[13],inactive
CC1=C2[C@@H]([C@H](C)CC[C@H]2/C=C(\C)C(=O)O)[C@H](O)C1,outcome,[11],inactive
same,Potency,[14],inactive
same,outcome,[13],inactive
C[C@H]1C[C@H]2[C@@H]3CCC4=CC(=O)C=C[C@]4(C)[C@@]3(F)[C@@H](O)C[C@]2(C)[C@@]1(O)C(=O)CO,Potency,[9],inactive
same,outcome,[12],inactive
Nc1ccn([C@H]2CS[C@@H](CO)O2)c(=O)n1,activation,[15],-2.07% (inactive)
same,outcome,[12],inactive
same,max response,[16],-4.56%
same,outcome,[17],inactive
same,outcome,[13],inactive
CC(C)(C)C(=O)OCOC(=O)[C@@H]1N2C(=O)[C@@H](N=CN3CCCCCC3)[C@H]2SC1(C)C,Potency,[9],inactive
COC(=O)CCC(=O)CN,Potency,[9],inactive
Cc1c(C)c2c(c(C)c1O)CC[C@@](C)(CCC[C@H](C)CCC[C@H](C)CCCC(C)C)O2,Potency,[9],inactive
same,outcome,[10],inactive
CC(=O)N[C@@H](CC(=O)O)C(=O)N[C@@H](CCC(=O)O)C(=O)O (Ac-Asp-Glu-OH),Potency,[9],inactive
same,outcome,[10],inactive
C=CCSSSCC=C,Potency,[9],inactive
Nc1ncnc2c1ncn2[C@@H]1O[C@H](COP(=O)(O)OP(=O)(O)OP(=O)(O)O)[C@@H](O)[C@H]1O,Potency,[9],inactive
O=S(=O)(O)O,Potency,[9],inactive
same,outcome,[13],inactive
same,outcome,[18],inactive
CC(O)CO (stereo not given),Potency,[9],inactive
same,outcome,[11],inactive
same,Potency,[14],inactive
same,activation,[15],-4.49% (inactive) and -3.73% (inactive)
same,outcome,[12],inactive
same,max response,[16],21.4% and -10.4%
same,outcome,[17],inactive
same,outcome,[13],inactive
same,outcome,[18],inactive
COC(=O)[C@H]1[C@H]2CC3c4[nH]c5ccccc5c4CCN3C[C@@H]2CC[C@@H]1O (stereo not given in full),outcome,[10],inactive
O=CCCCC=O,outcome,[11],inactive
same,Potency,[14],inactive
same,activation,[15],5.8% (inactive)
same,max response,[16],37.6%
same,outcome,[17],inactive
CCC(=O)NCCC1CCc2ccc3c(c21)CCO3 (stereo not given),Potency,[9],inactive
